Reference: PubChem BioAssay (NCI)
The panel holds about 83,000 compounds, 20% with a hit somewhere; the sample as a whole holds those more often.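 Values shown are percent growth following 48 h exposure of cells in 96-well plates to a single concentration of compound; below 10 was considered active.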 Active and inactive are the calls of the source.

tested on: CAKI-1 renal; experiment: NCI-60 one-dose screen, 48 h (100 = growth as untreated, 0 = no growth, -100 = all killed); conditions: 10 µM unless noted

Row | SMILES | growth
1 | CC1(C)OC2COC3(C(=O)O)OC(C)(C)OC3C2O1 (stereo unspecified) | 103% (inactive)
2 | Cc1ccc(Cn2c(-c3cccs3)nc3ccccc32)cc1 | 86.3% (inactive)
3 | COc1cc2c(cc1OC)C1(C)N(CC2)C(=O)OC1(C)C (stereo unspecified) | 102% (inactive)
4 | Cc1cc(-c2ccccc2)c(C)n1Cc1ccc(Cl)cc1 | 21.5% (inactive)
5 | CCN(Cc1ccccc1)c1ccc(SC#N)cc1 | 92.6% (inactive)
6 | O=C1Nc2ccc(Br)cc2C1=N/C=c1\[nH]c(=O)/c(=C/c2ccc(Cl)cc2)s1 | 101% (inactive)
7 | COc1ccc(-c2nc(-c3ccccc3)c(-c3ccccc3)n2C2CC2)cc1OC1CCCCC1 | 58.4% (inactive)
8 | CC(=O)Nc1ccc(S(=O)(=O)N2C(=O)CCC2C(=O)Nc2ccccc2)cc1 (stereo unspecified) | 9.53% (active)
9 | COc1cc(CNC(=O)CCSc2nc3ccccc3c(=O)n2Cc2cc(OC)c(OC)c(OC)c2)cc(OC)c1OC | 34.3% (inactive)
10 | O=C(CN1CCN(c2cc3c(cc2F)c(=O)c(C(=O)O)cn3C2CC2)CC1)Nc1ccc(C(=O)/C=C/c2ccccc2)cc1 | 73.1% (inactive)
11 | CC(C)N(Cc1ccc(CN(C(=O)CCl)C(C)C)cc1)C(=O)CCl | 33.6% (inactive)
12 | COc1ccc(/C=C/c2cc(N3CCOCC3)c3cc(F)c(F)cc3n2)cc1OC | 8.6% (active)
13 | COc1cccc(-n2cc(-c3nc(Cl)c4ccccc4n3)nn2)c1 | 99.1% (inactive)
14 | CCNC(=O)C1CCCN1C(=O)C(CCCN=C(N)N)NC(=O)C(CC(C)C)NC(=O)C(CC(C)C)NC(=O)C(Cc1ccc(O)cc1)NC(=O)C(CO)NC(=O)C(Cc1c[nH]c2ccccc12)NC(=O)C(Cc1cnc[nH]1)NC(=O)C1CCC(=O)N1 (stereo unspecified) | 84.9% (inactive)
15 | Nc1c(C(=O)Nc2cccc(Cl)c2Cl)sc2nc3c(cc12)C(=O)CCC3 | 79% (inactive)
16 | COc1cc(C2C=C(C)N=C3SC(C)=NN32)cc(OC)c1OC (stereo unspecified) | 103% (inactive)
17 | Nc1c(C(=O)Nc2cccc(C(F)(F)F)c2)sc2nc3c(cc12)CCCCCC3 | 20.8% (inactive)
18 | O=Nc1c(-c2c(O)[nH]c3ccc([N+](=O)[O-])cc23)[nH]c2ccc(O)cc12 | -14.3% (active)
19 | c1cc(-c2ccc3c(c2)OCO3)n2nccc2n1 | 94.4% (inactive)

Row | SMILES | growth
20 | Nc1c(C(=O)Nc2cccc([N+](=O)[O-])c2)sc2nc3c(cc12)C(O)CCC3 (stereo unspecified) | 66.7% (inactive)
21 | CCn1cc(C(=O)O)c(=O)c2cc(F)c(N3CCN(S(=O)(=O)c4ccc(Cl)cc4Cl)CC3)cc21 | 4.75% (active)
22 | CN1C(=O)[C@H]2c3c1cccc3[C@@]13NC(=O)O[C@H]1[C@H](CCC3(C)C)C2(C)C | 94.4% (inactive)
23 | CN1CCN(c2ccc3cc(-c4nc5ccccc5[nH]4)c(=O)oc3c2)CC1 | 84.8% (inactive)
24 | Cc1ccc(Cn2c(-c3nonc3N)nc3ccccc32)cc1 | 69.7% (inactive)
25 | CCc1cccc(C)c1NC(=O)c1sc2nc3c(cc2c1N)C(=O)CCC3 | 45.8% (inactive)
26 | COc1cc(-c2cc(/C=C3\CCCCC3=O)[nH]n2)cc(OC)c1OC | 91.2% (inactive)
27 | FC(F)(F)c1cccc(-n2nnc3cnc(Nc4ccc(N5CCCCC5)cc4)nc32)c1 | 72.9% (inactive)
28 | Cc1ccc(OCCn2c(C)nn(-c3ccc(Cl)cc3)c2=O)cc1 | 93.7% (inactive)
29 | CN1CCN(CCCOc2ccc3nc(Nc4ccc(C(F)(F)F)c(Cl)c4)ccc3c2)CC1 | 3.08% (active)
30 | COc1cc(Cn2c(SCC(=O)Nc3cc(OC)c(OC)c(OC)c3)nc3ccccc3c2=O)cc(OC)c1OC | 95.5% (inactive)
31 | c1ccc(CCn2nnc3c(Nc4ccc(N5CCOCC5)cc4)ncnc32)cc1 | 86.3% (inactive)
32 | CCCC1OC(c2ccc(C(C)C)cc2)OCC1CC (stereo unspecified) | 90.9% (inactive)
33 | Oc1ccc(N=Cc2ccccc2)cc1 | 105% (inactive)
34 | COc1cccc(NC(=O)c2sc3nc4c(cc3c2N)CCCC4)c1 | 31% (inactive)
35 | Cn1cc(C=O)c2ccccc21 | 94.6% (inactive)
36 | O=C1CCCCN1CCCCC#Cc1ccccc1C#Cc1ccc([N+](=O)[O-])cc1 | 58.4% (inactive)
37 | O=C(c1ccncc1)N1N=C(c2ccc(Cl)cc2)CC1c1c[nH]c2ccccc12 (stereo unspecified) | 90.2% (inactive)
38 | Cc1cc2c(c(=O)o1)C(c1ccc(OC(=O)N3CCOCC3)cc1)C(C#N)=C(N)O2 (stereo unspecified) | 95.2% (inactive)

tested on: A498 renal; experiment: as above; conditions: 10 µM unless noted

Row | SMILES | growth
39 | CC1(C)OC2COC3(C(=O)O)OC(C)(C)OC3C2O1 (stereo unspecified) | 91.7% (inactive)
40 | Cc1ccc(Cn2c(-c3cccs3)nc3ccccc32)cc1 | 80.2% (inactive)
41 | COc1cc2c(cc1OC)C1(C)N(CC2)C(=O)OC1(C)C (stereo unspecified) | 78.8% (inactive)
42 | Cc1cc(-c2ccccc2)c(C)n1Cc1ccc(Cl)cc1 | 23.8% (inactive)
43 | CCN(Cc1ccccc1)c1ccc(SC#N)cc1 | 86.9% (inactive)
44 | O=C1Nc2ccc(Br)cc2C1=N/C=c1\[nH]c(=O)/c(=C/c2ccc(Cl)cc2)s1 | 94.5% (inactive)
45 | COc1ccc(-c2nc(-c3ccccc3)c(-c3ccccc3)n2C2CC2)cc1OC1CCCCC1 | 63.7% (inactive)
46 | CC(=O)Nc1ccc(S(=O)(=O)N2C(=O)CCC2C(=O)Nc2ccccc2)cc1 (stereo unspecified) | 2.01% (active)
47 | COc1cc(CNC(=O)CCSc2nc3ccccc3c(=O)n2Cc2cc(OC)c(OC)c(OC)c2)cc(OC)c1OC | 21.7% (inactive)
48 | O=C(CN1CCN(c2cc3c(cc2F)c(=O)c(C(=O)O)cn3C2CC2)CC1)Nc1ccc(C(=O)/C=C/c2ccccc2)cc1 | 57.7% (inactive)
49 | CC(C)N(Cc1ccc(CN(C(=O)CCl)C(C)C)cc1)C(=O)CCl | 88.2% (inactive)
50 | COc1ccc(/C=C/c2cc(N3CCOCC3)c3cc(F)c(F)cc3n2)cc1OC | 54.8% (inactive)
51 | COc1cccc(-n2cc(-c3nc(Cl)c4ccccc4n3)nn2)c1 | 72.9% (inactive)
52 | CCNC(=O)C1CCCN1C(=O)C(CCCN=C(N)N)NC(=O)C(CC(C)C)NC(=O)C(CC(C)C)NC(=O)C(Cc1ccc(O)cc1)NC(=O)C(CO)NC(=O)C(Cc1c[nH]c2ccccc12)NC(=O)C(Cc1cnc[nH]1)NC(=O)C1CCC(=O)N1 (stereo unspecified) | 98% (inactive)
53 | Nc1c(C(=O)Nc2cccc(Cl)c2Cl)sc2nc3c(cc12)C(=O)CCC3 | -3.22% (active)
54 | COc1cc(C2C=C(C)N=C3SC(C)=NN32)cc(OC)c1OC (stereo unspecified) | 81.8% (inactive)
55 | Nc1c(C(=O)Nc2cccc(C(F)(F)F)c2)sc2nc3c(cc12)CCCCCC3 | -28.3% (active)
56 | O=Nc1c(-c2c(O)[nH]c3ccc([N+](=O)[O-])cc23)[nH]c2ccc(O)cc12 | -24.5% (active)
57 | c1cc(-c2ccc3c(c2)OCO3)n2nccc2n1 | 81.5% (inactive)

Row | SMILES | growth
58 | Nc1c(C(=O)Nc2cccc([N+](=O)[O-])c2)sc2nc3c(cc12)C(O)CCC3 (stereo unspecified) | 27.6% (inactive)
59 | CCn1cc(C(=O)O)c(=O)c2cc(F)c(N3CCN(S(=O)(=O)c4ccc(Cl)cc4Cl)CC3)cc21 | -0.0481% (active)
60 | CN1C(=O)[C@H]2c3c1cccc3[C@@]13NC(=O)O[C@H]1[C@H](CCC3(C)C)C2(C)C | 107% (inactive)
61 | CN1CCN(c2ccc3cc(-c4nc5ccccc5[nH]4)c(=O)oc3c2)CC1 | 86.3% (inactive)
62 | Cc1ccc(Cn2c(-c3nonc3N)nc3ccccc32)cc1 | 40.4% (inactive)
63 | CCc1cccc(C)c1NC(=O)c1sc2nc3c(cc2c1N)C(=O)CCC3 | -9.18% (active)
64 | COc1cc(-c2cc(/C=C3\CCCCC3=O)[nH]n2)cc(OC)c1OC | 95.2% (inactive)
65 | FC(F)(F)c1cccc(-n2nnc3cnc(Nc4ccc(N5CCCCC5)cc4)nc32)c1 | 89.4% (inactive)
66 | Cc1ccc(OCCn2c(C)nn(-c3ccc(Cl)cc3)c2=O)cc1 | 117% (inactive)
67 | CN1CCN(CCCOc2ccc3nc(Nc4ccc(C(F)(F)F)c(Cl)c4)ccc3c2)CC1 | 63.3% (inactive)
68 | COc1cc(Cn2c(SCC(=O)Nc3cc(OC)c(OC)c(OC)c3)nc3ccccc3c2=O)cc(OC)c1OC | 62.4% (inactive)
69 | c1ccc(CCn2nnc3c(Nc4ccc(N5CCOCC5)cc4)ncnc32)cc1 | 77.6% (inactive)
70 | CCCC1OC(c2ccc(C(C)C)cc2)OCC1CC (stereo unspecified) | 94.4% (inactive)
71 | Oc1ccc(N=Cc2ccccc2)cc1 | 78.1% (inactive)
72 | COc1cccc(NC(=O)c2sc3nc4c(cc3c2N)CCCC4)c1 | 17.6% (inactive)
73 | Cn1cc(C=O)c2ccccc21 | 95.4% (inactive)
74 | O=C1CCCCN1CCCCC#Cc1ccccc1C#Cc1ccc([N+](=O)[O-])cc1 | 59.7% (inactive)
75 | O=C(c1ccncc1)N1N=C(c2ccc(Cl)cc2)CC1c1c[nH]c2ccccc12 (stereo unspecified) | 80.5% (inactive)
76 | Cc1cc2c(c(=O)o1)C(c1ccc(OC(=O)N3CCOCC3)cc1)C(C#N)=C(N)O2 (stereo unspecified) | 106% (inactive)
